# Values joined by “and” are separate entries in the source; they are usually repeats but may differ in a detail not shown here. Identical values can stand only once. Out of some 5,500 compounds screened, about 2,000 (36%) were called active. Another 18% or so got no clear call; they are omitted. Cut-off read from the data, not from the text of the source: active = normalized growth mostly below about 0.91 (no sharp cut-off); inconclusive = no clear call, values can overlap the other calls; inactive = mostly above about 0.92. This is one part of the list.
# Experiment: chemical genetic growth profiling, strain panel (AID 1159580);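 note: tested at 20 µM; growth read once vehicle control cultures reached saturation at 30 °C; 1 = growth at the plate median or of vehicle wells; lower values mean less growth of the strain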
# Conditions: S. cerevisiae deletion strains, growth OD
compound,measurement,setting,value
O=C(OCc1ccccc1)c1ccccc1,normalized growth,"locus YAL021C, strain ccr4, stronger effect = lower value",1.02 (inactive)
same,normalized growth,"locus YAL026C, strain drs2, stronger effect = lower value",0.93 (inactive)
same,normalized growth,"locus YAL030W, strain snc1, stronger effect = lower value",0.967 (inactive)
same,normalized growth,"locus YBL061C, strain skt5, stronger effect = lower value",0.966 (inactive)
same,normalized growth,"locus YBR009C, strain hhf1, stronger effect = lower value",0.954 (inactive)
same,normalized growth,"locus YBR021W, strain FUR4, stronger effect = lower value",1 (inactive)
same,normalized growth,"locus YBR023C, strain chs3, stronger effect = lower value",0.942 (inactive)
same,normalized growth,"locus YBR171W, strain sec66, stronger effect = lower value",0.927 (inactive)
same,normalized growth,"locus YBR229C, strain ROT2, stronger effect = lower value",0.994 (inactive)
same,normalized growth,"locus YBR231C, strain swc5, stronger effect = lower value",0.995 (inactive)
same,normalized growth,"locus YBR279W, strain paf1, stronger effect = lower value",0.979 (inactive)
same,normalized growth,"locus YCL011C, strain gbp2, stronger effect = lower value",0.978 (inactive)
same,normalized growth,"locus YCL016C, strain dcc1, stronger effect = lower value",0.947 (inactive)
same,normalized growth,"locus YCL029C, strain bik1, stronger effect = lower value",0.969 (inactive)
same,normalized growth,"locus YCL061C, strain MRC1, stronger effect = lower value",0.958 (inactive)
same,normalized growth,"locus YCL069W, strain vba3, stronger effect = lower value",0.966 (inactive)
same,normalized growth,"locus YCR088W, strain abp1, stronger effect = lower value",0.946 (inactive)
same,normalized growth,"locus YDL005C, strain med2, stronger effect = lower value",0.981 (inactive)
same,normalized growth,"locus YDL035C, strain GPR1, stronger effect = lower value",0.961 (inactive)
same,normalized growth,"locus YDL040C, strain nat1, stronger effect = lower value",0.978 (inactive)
same,normalized growth,"locus YDL074C, strain BRE1, stronger effect = lower value",0.95 (inactive)
same,normalized growth,"locus YDL101C, strain DUN1, stronger effect = lower value",0.939 (inactive)
same,normalized growth,"locus YDL134C, strain PPH21, stronger effect = lower value",0.926 (inactive)
same,normalized growth,"locus YDL185W, strain tfp1, stronger effect = lower value",0.986 (inactive)
same,normalized growth,"locus YDL192W, strain arf1, stronger effect = lower value",0.973 (inactive)
same,normalized growth,"locus YDR001C, strain nth1, stronger effect = lower value",0.943 (inactive)
same,normalized growth,"locus YDR069C, strain doa4, stronger effect = lower value",1.01 (inactive)
same,normalized growth,"locus YDR101C, strain arx1, stronger effect = lower value",0.96 (inactive)
same,normalized growth,"locus YDR137W, strain rgp1, stronger effect = lower value",0.714 (active)
same,normalized growth,"locus YDR159W, strain sac3, stronger effect = lower value",0.951 (inactive)
same,normalized growth,"locus YDR162C, strain NBP2, stronger effect = lower value",0.941 (inactive)
same,normalized growth,"locus YDR195W, strain ref2",1.02 (inactive)
same,normalized growth,"locus YDR297W, strain sur2, stronger effect = lower value",0.961 (inactive)
same,normalized growth,"locus YDR318W, strain mcm21, stronger effect = lower value",0.948 (inactive)
same,normalized growth,"locus YDR334W, strain swr1, stronger effect = lower value",0.977 (inactive)
same,normalized growth,"locus YDR335W, strain msn5, stronger effect = lower value",0.95 (inactive)
same,normalized growth,"locus YDR388W, stronger effect = lower value",0.97 (inactive)
same,normalized growth,"locus YDR392W, strain spt3, stronger effect = lower value",0.764 (inactive)
same,normalized growth,"locus YDR502C, strain sam2, stronger effect = lower value",0.918 (active)
same,normalized growth,"locus YEL003W, strain gim4, stronger effect = lower value",0.959 (inactive)
same,normalized growth,"locus YEL037C, strain rad23, stronger effect = lower value",0.97 (inactive)
same,normalized growth,"locus YEL061C, strain CIN8 (second series), stronger effect = lower value",0.925 (inactive)
same,normalized growth,"locus YEL061C, strain CIN8, stronger effect = lower value",0.988 (inactive)
same,normalized growth,"locus YER015W, strain faa2, stronger effect = lower value",0.966 (inactive)
same,normalized growth,"locus YER016W, strain bim1, stronger effect = lower value",0.973 (inactive)
same,normalized growth,"locus YER110C, stronger effect = lower value",0.975 (inactive)
same,normalized growth,"locus YER111C, strain swi4, stronger effect = lower value",0.957 (inactive)
same,normalized growth,"locus YER155C, strain BEM2 (second series), stronger effect = lower value",0.716 (active)
same,normalized growth,"locus YER155C, strain BEM2, stronger effect = lower value",0.98 (inactive)
same,normalized growth,"locus YER167W, strain BCK2, stronger effect = lower value",0.942 (inactive)
same,normalized growth,"locus YFR010W, strain ubp6, stronger effect = lower value",1.01 (inactive)
same,normalized growth,"locus YGL078C, strain dbp3, stronger effect = lower value",0.943 (inactive)
same,normalized growth,"locus YGL086W, strain mad1, stronger effect = lower value",0.959 (inactive)
same,normalized growth,"locus YGL167C, strain pmr1, stronger effect = lower value",0.965 (inactive)
same,normalized growth,"locus YGL173C, strain kem1, stronger effect = lower value",0.927 (inactive)
same,normalized growth,"locus YGL227W, strain vid30, stronger effect = lower value",0.96 (inactive)
same,normalized growth,"locus YGL240W, strain doc1, stronger effect = lower value",0.968 (inactive)
same,normalized growth,"locus YGL248W, strain PDE1, stronger effect = lower value",0.944 (inactive)
same,normalized growth,"locus YGL253W, strain hxk2, stronger effect = lower value",0.972 (inactive)
same,normalized growth,"locus YGR135W, strain pre9, stronger effect = lower value",0.949 (inactive)
same,normalized growth,"locus YGR229C, strain SMI1, stronger effect = lower value",0.852 (inactive)
same,normalized growth,"locus YGR252W, strain gcn5, stronger effect = lower value",0.923 (inactive)
same,normalized growth,"locus YHR013C, strain ard1, stronger effect = lower value",1.31 [resistant] (active)
same,normalized growth,"locus YHR027C, strain rpn1, stronger effect = lower value",0.979 (inactive)
same,normalized growth,"locus YHR030C, strain SLT2, stronger effect = lower value",0.953 (inactive) and 0.899 (inactive)
same,normalized growth,"locus YHR079C, strain IRE1 (second series), stronger effect = lower value",0.969 (inactive)
same,normalized growth,"locus YHR079C, strain IRE1, stronger effect = lower value",0.902 (inactive)
same,normalized growth,"locus YHR094C, strain hxt1, stronger effect = lower value",0.967 (inactive)
same,normalized growth,"locus YHR129C, strain ARP1, stronger effect = lower value",0.976 (inactive)
same,normalized growth,"locus YHR142W, strain chs7, stronger effect = lower value",0.828 (active)
same,normalized growth,"locus YHR200W, strain rpn10, stronger effect = lower value",0.979 (inactive)
same,normalized growth,"locus YIL066C, strain RNR3, stronger effect = lower value",0.942 (inactive)
same,normalized growth,"locus YIL073C, strain SPO22, stronger effect = lower value",0.924 (inactive)
same,normalized growth,"locus YIL125W, strain kgd1, stronger effect = lower value",0.95 (inactive)
same,normalized growth,"locus YIR030C, strain dcg1, stronger effect = lower value",0.972 (inactive)
same,normalized growth,"locus YJL092W, strain hpr5, stronger effect = lower value",0.936 (inactive)
same,normalized growth,"locus YJL095W, strain BCK1 (second series), stronger effect = lower value",0.959 (inactive)
same,normalized growth,"locus YJL095W, strain BCK1, stronger effect = lower value",0.789 (active) and 0.886 (inactive)
same,normalized growth,"locus YJL115W, strain asf1, stronger effect = lower value",0.959 (inactive)
same,normalized growth,"locus YJL129C, strain trk1, stronger effect = lower value",0.933 (inactive)
same,normalized growth,"locus YJL134W, strain LCB3, stronger effect = lower value",0.988 (inactive)
same,normalized growth,"locus YJL154C, strain vps35, stronger effect = lower value",0.96 (inactive)
same,normalized growth,"locus YJL164C, strain tpk1, stronger effect = lower value",0.922 (inactive)
same,normalized growth,"locus YJL166W, strain qcr8, stronger effect = lower value",0.941 (inactive)
same,normalized growth,"locus YJL168C, strain set2, stronger effect = lower value",0.979 (inactive)
same,normalized growth,"locus YJL187C, strain SWE1 (second series), stronger effect = lower value",0.973 (inactive)
same,normalized growth,"locus YJL187C, strain SWE1, stronger effect = lower value",0.966 (inactive)
same,normalized growth,"locus YJR043C, strain POL32, stronger effect = lower value",0.955 (inactive)
same,normalized growth,"locus YJR066W, strain TOR1, stronger effect = lower value",0.906 (inactive)

# From PubChem BioAssay AID1159580 (chemical genetic matrix, 2015)
